Source: PubChem BioAssay
PfM18AAP inh: PfM18AAP enzyme inhibition. recombinant PfM18AAP, H-Glu-NHMec fluorogenic cleavage. inhibition, % at 7.35 µM. 1.2% of 290,000 active;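 active means inhibition above the campaign mean inhibition over all tested compounds plus 3 SD, cut at about 28% in these data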;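 further: 0% = plate median of test compound wells and 100% = 2 mM ZnCl2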
Rce1 inhib: blocks yeast Ras-converting enzyme. Q03530. AID 2563. yeast membranes, quenched prenylated peptide cleavage fluorescence. 0.27% of 290,000 active. calls only;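 active means fall in fluorescence gain of 50% or more versus controls, with final raw signal at or below 3038400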;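 further: plate controls were neutral control wells for no effect and wells lacking membranes for full effect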
GC-A act: GC-A (human) enzyme activation; P16066; HEK293 GC-A cells, cGMP TR-FRET, EC30 ANP; 0% at EC30 ANP, 100% saturating ANP; activation, % at 10 µM; 0.14% of 370,000 active; AID 1671463; in the data active means activation above about 40%
NPR2 activator: GC-B (human) receptor activation; activation, % at 10 µM; 0.11% of 370,000 active; HEK293-GC-B cells, CNP EC30, cGMP TR-FRET; 0% at EC30 CNP, 100% saturating CNP; P20594; AID 1920062;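 active means activation at 10 µM reaching about 35% in either raw or pattern-adjusted values, limit read from the data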
PLC-beta3 inh: inhibitors of human phospholipase C beta3; Q01970; Purified PLC-beta3, fluorogenic substrate, fluorescence; inhibition, % at 12.2 µM; 0.18% of 370,000 active; AID 720704;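 further: 0% = median of compound wells on plate and 100% = full blocker control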
PLCg1 inh: PLC-gamma1 (human) inhibition, primary screen | purified PLC-gamma1, fluorogenic substrate, fluorescence | inhibition, % at 12.2 µM | 0.84% of 370,000 active | AID 720700; in the data active means inhibition above about 9.5%
PLCg1 ctr: counter-screen for PLC-beta3 inhibitors: inhibitors of human PLC-gamma1 | shares compounds with PLCg1 inh | purified PLC-gamma1, fluorogenic substrate, fluorescence | inhibition, % at 12.3 µM | 3.1% of 3,300 active | AID 743258; in the data active means inhibition above about 9.5%
PLCb3 confirm: confirmation of human PLC-beta3 inhibitors; 1% of 3,300 active; inhibition, % at 12.3 µM; AID 743261; shares compounds with PLCg1 inh; purified PLC-beta3, fluorogenic substrate fluorescence
An asterisk follows results filed as active; i = inactive; x = no result shown. Sampled rows, rich in hits. Any-hit rate of the full collection: about 2.2%. Unless noted, no stated cut-off is given here; in the data, active means inhibition above about 11%; inactive means the rest.

SMILES	PfM18AAP inh	Rce1 inhib	GC-A act	NPR2 activator	PLC-beta3 inh	PLCg1 inh	PLCg1 ctr	PLCb3 confirm
CCC[C@H]1[C@@H](OC(=O)NCCc2ccccc2)CC[C@@]23CCCN2C(=O)CCC[C@@H]13	x	x	-16.7	-11.2	1.3	1.1	x	x
Cc1sc2ncn(CC(=O)NCCCN3CCC(C)CC3)c(=O)c2c1S(=O)(=O)N1CCC(C)CC1	-3.1	i	-4.2	-0.8	-2.9	5.7	x	x
S=C(NCCCNC(=S)Nc1ccccc1)Nc1ccccc1	18.2	i	-1.7	5.5	3.5	13.4*	-6.6	-4.5
Cc1cnc2ccc(F)cc2c1	x	x	-1.8	0.8	6.5	12.2*	-4.6	-4.0
CC(C)CCNC(=O)C(c1ccncc1)N(C(=O)Cn1nnc(-c2ccc(F)cc2)n1)c1ccccc1F (stereo not drawn)	3.8	i	0.8	-6.0	2.8	10.1*	-2.7	-0.1
S=C(NCCN1CCCCC1)Nc1ccc(Br)cc1	1.8	i	-7.8	0.3	1.4	6.0	x	x
CCOC(=O)c1cccc(NC(=O)CN(C)S(=O)(=O)c2ccc(F)cc2)c1	x	x	4.3	4.6	-1.1	-3.0	x	x
Cc1ccc(NC(=S)NC(=O)C2CCCCC2)c(Br)c1	x	x	-2.5	2.0	15.4*	15.7*	0.9	1.3
Cn1c(=O)c2c(nc(CN3CCN(CCO)CC3)n2Cc2ccccc2Cl)n(C)c1=O	-8.2	i	-2.5	-5.3	5.8	12.1*	-1.5	-0.8
O=C(CN1C(=O)c2ccccc2S1(=O)=O)N1CCN(c2ccc(F)cc2)CC1	-0.8	i	-3.3	4.1	7.3	11.3*	-4.8	-2.5
N#Cc1cccc(NC(=O)OC2CCC23CCC(c2ccccc2)CC3)c1 (stereo not drawn)	x	x	0.3	-1.6	4.6	1.0	x	x
C=CCn1c(=O)c2c(nc3n2CCN3c2cccc(Cl)c2C)n(C)c1=O	-4.7	i	-0.3	0.6	-5.2	-2.2	x	x
O=C(CSc1nnc(CNC(=O)c2ccc(F)cc2)o1)NCC1CCCO1 (stereo not drawn)	-14.5	i	5.2	-2.7	-5.7	-1.0	x	x
COc1ccccc1-n1cnc(N)c1C(C)=O	-1.3	i	1.3	0.2	6.8	4.8	x	x
CCOc1ccc(NC(=O)NCc2ccc3c(c2)OCO3)cc1	-15.3	i	-1.1	-0.9	-7.4	9.5*	-7.5	-4.4
O=C(NCc1ccc2c(c1)OCO2)Nc1ccc(F)cc1	-0.5	i	-0.8	-1.1	-5.2	2.0	x	x
CN(C)C(=O)Cn1c(SCC(=O)N2CCCc3ccccc32)nc2ccccc21	-8.8	i	-4.4	0.7	-0.1	10.1*	2.2	-28.3
COc1ccccc1-n1cnc(N)c1C(=O)c1ccccc1	-0.6	i	5.8	3.7	4.3	12.2*	7.2	5.7
C=CCNc1cccc(Br)c1	x	i	2.5	5.3	11.2*	4.1	-7.5	-3.4
Cc1cc(C(=O)CCl)c(C)n1-c1cccc(S(=O)(=O)N2CCOCC2)c1	5.6	i	-5.5	4.2	-9.2	-7.1	x	x
O=S(=O)(c1ccc(S(=O)(=O)N2CCN(C3CCCCC3)CC2)cc1)N1CCCCCC1	x	x	0.1	0.0	-0.8	-1.5	x	x
O=C(Cc1ccc(Cl)cc1)NN1C(=O)c2ccccc2C1=O	2.1	i	-1.2	1.9	4.0	10.6*	-9.0	-0.4
CN1CCN(CC(=O)Nc2c(C(=O)C3CC3)oc3ccccc23)CC1	-4.0	i	5.8	-2.7	5.2	10.7*	-4.0	-0.5
COc1ccc(CC(=O)NCC2CCCN(Cc3cccc(C(F)(F)F)c3)C2)cc1 (stereo not drawn)	-11.4	i	-5.7	-3.6	-2.7	10.6*	-7.0	-0.1
O=C(c1cc2ccccc2oc1=O)N1CCCCCCC1	-5.2	i	5.8	2.4	-2.2	1.7	x	x
SMILES	PfM18AAP inh	Rce1 inhib	GC-A act	NPR2 activator	PLC-beta3 inh	PLCg1 inh	PLCg1 ctr	PLCb3 confirm
Cc1ccc(C(=O)NC(=S)Nc2ccc(CN3CCOCC3)cc2)cc1	3.4	x	1.9	1.0	-1.6	10.3*	-6.7	-2.8
CC(NS(=O)(=O)c1ccc2c(c1)C(=O)c1cc(S(=O)(=O)NC(C)C(=O)O)ccc1-2)C(=O)O (stereo not drawn)	3.0	i	5.4	-0.2	-1.5	14.9*	-7.7	-3.8
Cc1sc2nc(CN3CCOCC3)nc(NS(=O)(=O)c3ccccc3)c2c1C	-4.6	i	1.6	4.1	-12.0	-9.5	x	x
Cc1ccccc1-c1cc2c(nn1)-c1ccccc1C2=O	-19.3	i	-0.9	-4.9	11.9*	8.8	1.7	1.2
O=C(NCC1CCCO1)c1nnc(Cc2ccc(F)cc2)o1 (stereo not drawn)	1.6	i	-0.9	3.1	6.6	11.3*	-8.6	-5.2
Cc1ccc(NS(=O)(=O)c2ccc3c(c2)CCN3C(=O)CCC(=O)O)cc1Cl	4.4	i	4.9	5.0	-6.1	2.0	x	x
c1csc(-c2ccn[nH]2)c1	-2.2	i	-2.2	2.7	1.8	6.4	x	x
CCNC(=S)NNC(=O)CC(C)C	12.1	i	2.4	0.9	-1.5	5.9	x	x
COC(=O)C1=C(C)N(Cc2ccc(C(F)(F)F)cc2)C(=NCc2ccc(C(F)(F)F)cc2)NC1c1ccc(F)cc1 (stereo not drawn)	x	x	-9.7	-4.7	9.0	4.5	x	x
Cc1ccc2c(CN3CC(C)CC(C)C3)cc(=O)oc2c1C (stereo not drawn)	4.4	i	3.7	1.1	5.0	11.1*	-8.0	-6.9
C/C(=N\N=C1\NC(=O)CS1)c1cccs1	-11.3	i	0.2	-0.2	6.3	13.1*	1.6	3.0
Cc1n[nH]c(C)c1S(=O)(=O)NCCc1c[nH]c2ccccc12	x	x	6.6	-4.2	-2.2	-0.1	x	x
Cc1ccc(-c2nn(CC(=O)N3CCOCC3)c(=O)c3ccccc23)cc1S(=O)(=O)N(C)C	2.1	i	1.0	0.7	-1.7	10.4*	-1.7	-2.8
FC(F)(F)c1ccccc1N/N=C/c1cccnc1	3.7	i	2.8	3.8	-2.8	10.4*	0.6	-1.9
CC1CCCCN1C(=O)CSc1nc2ccccc2n1CC(=O)N1CCc2ccccc21 (stereo not drawn)	-0.6	i	1.9	2.9	7.4	9.6*	1.4	1.1
Cc1c(C#N)c(NC(=O)c2cccc(Cl)c2)n(Cc2ccccc2)c1C	-0.8	i	-1.2	-2.1	0.7	9.9*	0.2	1.2
O=C(NCCN1C(=O)C2C3C=CC(C3)C2C1=O)c1cc(Cl)cc(Cl)c1 (stereo not drawn)	x	x	0.2	0.4	2.9	0.6	x	x
COC(=O)[C@]12C[C@H](CC(=O)NCCC(C)C)C(=O)N(Cc3cccc4ccccc34)C1=C[C@H](C(C)(C)C)O[C@@H]2C	x	x	-3.3	-11.6	1.9	1.9	x	x
